From the OligoGym collection

These sequences were tested against ADD2 (assay: pooled miR-30 sensor sort-seq; sequence = guide strand). Details: shRNA.
Note: reference of the scale not given here.

Sequence | sensor-assay potency score (higher = more potent)
TTCTAGTTTCTTCCTCTCCACC | -1.02
TTTCTCTCCATCAAGTTCTAGT | -0.228
TTGACCTCTGATTTAGTCTGAG | 0.252
TTTGTCTCTGCCTCCTTCGCTG | -0.0606
TCGGTAGACACTGCTGATCTTG | -0.972
TTGATAGGCGTCATCATGGAGA | -0.575
TTTAGTTTTGAAGTGCCTGAGA | -0.472
TTTCTGTCTTCTTAGTACCTTC | -0.453
TTCACTGCAAGAAACTCCCTTA | 0.39
TGACTTCACATCTTGTCGGTTT | -0.214
TCAAGTTCTAGTTTCTTCCTCT | 0.727
TTAGAGGTATCAACATCCGTGT | -0.242
TTGTCTCTGCCTCCTTCGCTGG | -1.43
TTGTTCTCGAATCTTGTTCCTC | -0.198
TAGAGGTATCAACATCCGTGTC | -1.2
TATAGCTCTTCCATCCATCATT | -1.04
TTGCTTGTTTCTGTCTTCTTAG | -0.81

What follows are sequences tested against ADIPOR1 in the same assay as above. Details: shRNA.

Sequence | sensor-assay potency score (higher = more potent)
TAGACGGTGTGAAAGAGCCAGG | -1
TAGTCGTTGTCCTTTAGCCAGT | -0.984
TCTCTGAATGACAATAGACGGT | -0.907
TTGCTCTTCTTCAGCTTTGGGT | -0.543
AAACTCTTCCATCTTCTCCATG | -1.3
TTATTTTTAAAAGCACTTGGGA | -0.469
ATAATTAGAAGAGCAATCCCTG | -1.25
ATGAAGTACATATTTGGTCTGA | -0.176
TAGAAGGAATAATAGAGCCAGG | -1.35
TGAATGACAATAGACGGTGTGA | 0.0155
TAATTAGAAGAGCAATCCCTGA | -1.23
TAGCAGATAGTCGTTGTCCTTT | -0.519

Each sequence was assayed against ADORA2B in the same assay as above. Details: shRNA.

Sequence | sensor-assay potency score (higher = more potent)
TTAAAAACAAAAGAGTCTGTTA | -0.121
TATATTTGTCAATCCTTGGAGC | -0.159
TTTCACAATGAAAACCAGCCGT | -0.477
ATTTTGTGAAAAGTGTAGCGGA | -0.0457
TTGGTGGCACTGTCTTTACTGT | -1.19
TTAGAATCCATTCAAGCTGTTG | -0.667
TTGACAACTGAATTGGCATGTG | -0.143
TTTTGTGAAAAGTGTAGCGGAA | 0.0237
TAAATATATTTGTCAATCCTTG | -0.669
AAGTGTAGCGGAAGTCTCGGTT | -0.00274
TCCCACTCTTGACATCTGCTTG | -0.99
